# NCOA2 inhibitor: inhibition of GAL4-SRC2 driven luciferase reporter, primary screen, SRC2 inhibitor project, cell-based, luminescence. Nuclear receptor coactivator 2 (Homo sapiens), Q15596. actives 0.17% (n = 370,000). inhibition, % at 9 µM. HEK293 GAL4-SRC2 luciferase reporter;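 active = inhibition above the mean inhibition of all tested compounds plus 3 SD, set per campaign, cut at about 52% in these data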;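 also: 0% = DMSO treated cells and 100% = cells given Gossypol at 36 µM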
# SRC1 inh: SRC1 coactivator transcriptional activity inhibitors, primary screen, cell-based, luminescence; Nuclear receptor coactivator 1 (Homo sapiens), Q15788; HEK293 GAL4-SRC1 luciferase reporter; actives 0.12% (n = 360,000); inhibition, % at 3.6 µM;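 active = inhibition above the campaign mean plus 3 SD, with each screening campaign given its own cutoff, cut at about 60% in these data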;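 also: 0% = DMSO treated cells and 100% = gossypol at 36 µM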
# NR2F2 inh: NR2F2 transcriptional activity inhibitors, primary screen, cell-based, luciferase reporter, HEK293T, luminescence; COUP transcription factor 2 (Homo sapiens), P24468; HEK293T NGFI-A luciferase reporter; inhibition, % at 8.6 µM; actives 0.7% (n = 370,000);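 active = inhibition above a per-plate cutoff, mean inhibition of test wells between control levels plus 3 SD, cut at about 38% in these data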;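 also: cells cotransfected with COUP-TFII expression vector driving the NGFI-A reporter; 0% = median of COUP-TF2 test wells and 100% = reporter-only cells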
# Target sequence (P24468 whole entry, looked up): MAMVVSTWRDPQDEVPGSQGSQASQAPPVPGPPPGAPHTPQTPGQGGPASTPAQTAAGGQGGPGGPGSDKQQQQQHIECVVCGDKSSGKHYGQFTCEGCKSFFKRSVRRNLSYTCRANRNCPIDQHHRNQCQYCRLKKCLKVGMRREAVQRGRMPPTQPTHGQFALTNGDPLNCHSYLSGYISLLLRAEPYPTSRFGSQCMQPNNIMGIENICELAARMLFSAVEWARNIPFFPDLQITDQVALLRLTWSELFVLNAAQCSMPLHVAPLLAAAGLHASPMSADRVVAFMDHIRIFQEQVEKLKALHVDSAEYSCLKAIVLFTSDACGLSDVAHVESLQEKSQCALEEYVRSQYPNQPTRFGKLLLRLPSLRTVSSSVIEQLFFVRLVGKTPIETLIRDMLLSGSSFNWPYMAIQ
# GalR3 antagonist: GalR3 antagonists in HEK293 cells, primary screen, cell-based, fluorescence readout; Galanin receptor type 3 (Homo sapiens), O60755; HEK293 GalR3-CNG cAMP membrane potential fluorescence; galR3 body fused to GalR1 C-terminus; inhibition, % at 3 µM; actives 0.44% (n = 360,000); AID 651719, 2012;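 active = inhibition above the screen-wide average plus 3 SD, cut at about 13% in these data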;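 also: forskolin and galanin both at EC90 stimulate the cells; cAMP rise reported by CNG channel membrane potential dye signal; 0% = forskolin plus galanin with DMSO and 100% = forskolin alone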
# LRH-1 inv ag: LRH-1 (NR5A2) inverse agonists, primary screen, cell-based, luminescence, HEK293T, StAR-luciferase reporter; Nuclear receptor subfamily 5 group A member 2 (Homo sapiens), O00482; inhibition, % at 3.6 µM; actives 0.13% (n = 360,000); AID 602396, 2012; LRH-1 transfected, 24 h;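 active = inhibition above the mean inhibition of all tested compounds plus 3 SD, cut at about 73% in these data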;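 also: 0% = DMSO wells and 100% = reporter-only cells lacking LRH-1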
# NCOA3 inh: SRC3 coactivator transcriptional activity inhibitors, primary screen, cell-based, luminescence | actives 0.17% (n = 360,000) | HEK293 GAL4-SRC3 luciferase reporter | Nuclear receptor coactivator 3 (Homo sapiens), Q9Y6Q9 | inhibition, % at 3.6 µM;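 active = inhibition above a per-campaign cutoff, the mean of all compounds plus 3 SD, cut at about 60% in these data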;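 also: 0% = DMSO-treated cells and 100% = gossypol-treated cells at 36 µM; higher means less SRC3-driven luciferase light from the GAL4 reporter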
# VP16 Luc counter: Gal4-VP16 luciferase reporter inhibitors, counter-screen for COUP-TFII antagonist project, cell-based, luminescence, HEK293 | shares compounds with NR2F2 inh | inhibition, % at 8.5 µM | actives 25% (n = 2,500); in the data active = inhibition above about 13%
# COUP-TFII conf: NR2F2 transcriptional activity inhibitors, confirmation, cell-based, luciferase reporter, HEK293, triplicate. shares compounds with NR2F2 inh. HEK293 NGFI-A luciferase reporter, luminescence. inhibition, % at 8.5 µM. actives 45% (n = 2,500). AID 687008, 2013;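 active = mean inhibition over three repeats above a set limit taken from the earlier primary screen, cut at about 38% in these data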;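 also: 100% = cells given the luciferase reporter alone without the COUP-TF2 vector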
# Numbers without * were called inactive; . = no result given. This is a sample that favours compounds with a hit; in the whole collection about 1.1% have one here.
SMILES,NCOA2 inhibitor,SRC1 inh,NR2F2 inh,GalR3 antagonist,LRH-1 inv ag,NCOA3 inh,VP16 Luc counter,COUP-TFII conf
O=c1c2ccccc2nc(/C=C/c2cccnc2)n1CCc1ccccc1,6,23,44*,1,23,23,-6,4
COc1ccc(NS(=O)(=O)c2ccc(-c3cnc(C4CC4)o3)cc2)cc1OC,31,26,56*,8,67,23,1,50*
CCN(CC)C(=O)c1ccc(/C=C/c2c[nH]c3ccccc23)[n+](C)c1,22,9,-15,-2,-3,-1,.,.
O=C(NCc1cccnc1)/C(=C/c1ccc(-c2ccc(Cl)cc2)o1)S(=O)(=O)c1ccccc1,66*,52,49*,-5,56,68*,45*,44*
CCc1ccc(C(=O)Nc2ccc(OC)c(S(=O)(=O)N3CCCCC3)c2)cc1,30,10,58*,-7,23,20,-2,34
COc1ccc2[nH]c3c(NCCC4=CCCCC4)ncnc3c2c1,-33,-51,54*,-7,-79,-46,-137,21
O=S1(=O)CC(N2CCN(Cc3ccccc3F)CC2)CN1Cc1cn(Cc2ccc(C(F)(F)F)cc2)nn1 (stereo not drawn),16,.,60*,-7,16,.,-6,14
CC1CN(C(=O)c2ccccc2)CCC1=NO (stereo not drawn),4,.,-16,-3,.,.,.,.
O=P(CCCCCCCCCP(=O)(c1ccccc1)c1ccccc1)(c1ccccc1)c1ccccc1,15,12,22,-5,18,-8,.,.
O=C(CC1CCCC1)N1CC[C@H]2[C@H](CCCN2Cc2cc(F)cc(F)c2)C1,-27,.,-1,.,.,.,.,.
Cc1nc(SCc2cccc(C(=O)O)c2)nc2c1CCCC2,53*,-48,52*,-4,-43,-47,23*,4
C=CCN1C(=O)[C@@H](CC(=O)NCCCCc2ccccc2)[C@]2(C(=O)OC)CCCCC=C12,1,.,-30,.,.,.,.,.
COc1ccc(C=Cc2ccc3ccccc3n2)c(OC)c1,12,-6,47*,0,-21,4,-30,27
Brc1ccc2ncnc(NCc3ccccc3)c2c1,55*,67*,58*,-6,41,64*,18*,49*
Cc1cc(O)cc(=O)n1-c1cccc(C(F)(F)F)c1,0,.,8,-6,.,.,.,.
COc1ccc(C(=O)NNC(=O)c2ccccn2)cc1,36,-42,46*,-5,-101,-8,-112,-64
COc1ccc(-c2cc(C)no2)cc1S(=O)(=O)NCCCN1CCN(c2ccccc2)CC1,-32,4,6,-5,-8,12,.,.
CC1CN(c2nc3ccccc3nc2SCC(=O)N2CCN(S(=O)(=O)c3ccccc3)CC2)CC(C)O1 (stereo not drawn),12,.,43*,.,.,.,3,10
Cc1cc(C(=O)COC(=O)C23CC4CC(CC(O)(C4)C2)C3)c(C)n1-c1c(C)n(C)n(-c2ccccc2)c1=O,0,-3,9,1,12,-4,.,.
Cc1cc(NC(=O)c2ccc(Cn3nc(C)c(Br)c3C)o2)no1,2,14,1,-4,-3,11,.,.
Cc1cccc(Cn2cc(CN3CC(N4CCN(CCOC(=O)c5cc6ccccc6o5)CC4)CS3(=O)=O)nn2)c1 (stereo not drawn),-29,.,8,.,.,.,.,.
Nc1[nH]c(C(=O)c2ccccc2)c(-c2ccc(Cl)cc2)c1C(=O)NCc1ccccc1,15,.,16,1,3,.,.,.
CCCCCn1ccc(=N)cc1,16,-7,37,9,-7,9,.,.
COCCNc1nc(NCc2ccccc2OC)c2sccc2n1,10,-2,27,-7,22,-1,.,.
CCN(CC)c1ccc2nc3ccc(N)cc3[n+](-c3ccccc3)c2c1,25,52,77*,-7,87*,67*,21*,73*
SMILES,NCOA2 inhibitor,SRC1 inh,NR2F2 inh,GalR3 antagonist,LRH-1 inv ag,NCOA3 inh,VP16 Luc counter,COUP-TFII conf
CCCNC(=O)c1cc(S(=O)(=O)N2CCc3ccccc32)cn1C,10,23,44*,.,6,14,-5,26
CC1CC(C)C(=O)C(C(CC2CC(=O)NC(=O)C2)OC(=O)CC(=O)c2ccccc2)C1 (stereo not drawn),54*,80*,71*,-1,98*,85*,-19,50*
O=C(NCCN1CCC(Cc2ccccc2)CC1)C1CCCN(S(=O)(=O)c2cccs2)C1 (stereo not drawn),13,.,47*,.,.,.,-1,6
COc1ccc(N2C(=O)c3n[nH]c(C)c3C2c2ccc(F)cc2)cc1 (stereo not drawn),-25,.,-22,-6,.,.,.,.
O=C1N(c2ccccc2)C[C@@H]2C[C@@H](c3cc4ccccc4o3)N3CCC[C@@]123,54*,90*,80*,-11,95*,88*,9,74*
Cc1cc(=O)[nH]c(N/N=C/c2ccccn2)n1,26,10,-35,1,37,5,.,.
Cc1nc2ccc(S(=O)(=O)NCC(=O)NCc3ccccc3Cl)cc2s1,6,.,19,.,.,.,.,.
CC(C)(C)c1ccc(-c2nnc(SCC(=O)c3ccc([N+](=O)[O-])cc3)n2-c2ccc(Cl)cc2)cc1,-4,.,-5,.,.,.,.,.
O=C(Nc1ccc(C(O)(C(F)(F)F)C(F)(F)F)cc1)c1ccc(F)cc1F,.,.,-39,.,.,.,.,.
Cc1cc(NNC(=O)c2cccc(C(F)(F)F)c2)nc2c1c(C)nn2C,24,12,50*,-9,34,20,-2,43*
O=C(CN1CCCc2ccccc21)NCc1ccccc1F,-1,.,0,.,.,.,.,.
Cn1cc(/C=C/c2cc[n+](C)cc2)c2cc(Cl)ccc21,4,28,59*,-5,56,59,4,26
O=C(OCC#CCSc1nnc(-c2cccc3ccccc23)o1)c1ccc(F)cc1F,.,.,0,.,.,.,.,.
Cn1c(=O)c2[nH]c(CCCCCCCc3nc4ccccc4[nH]3)nc2n(C)c1=O,15,1,55*,-7,4,16,1,27

# Source: PubChem BioAssay (The Scripps Research Institute Molecular Screening Center)
